# Sampled rows, rich in hits. Any-hit rate of the full collection: about 19%.
# DT40 TDP1 CPT: qHTS for Inhibitors of human tyrosyl-DNA phosphodiesterase 1 (TDP1): qHTS in cells in presence of CPT; Potency, µM (titrated, usually from 46.2 µM), without a hit: top-dose activity change, negative = growth inhibition, actives largely listed as inhibitors; AID 686979, 2013; chicken DT40 Tdp1-/-;hTDP1 cells + 20 nM CPT, ATP luminescence, 48 h; hit rate 12% among 420,000; also: potency is read from the fitted curve at half-maximal effect; nearly all actives have a fitted effect of over 55% in size
#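 Chicken DT40 Tdp1-/- cells complemented with human TDP1, 400 cells/well, exposed to compounds plus 20 nM camptothecin for at least 48 h at 37 C; viability read as ATP content by CellTiter-Glo luminescence.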
# HT1080NT lethal: qHTS for induction of synthetic lethality in tumor cells producing 2HG: qHTS for the HT-1080-NT fibrosarcoma cell line | HT-1080-NT fibrosarcoma viability, CellTiter-Glo ATP luminescence, 48 h | Potency, µM (highest dose often 46.1 µM), for inactives: top-dose activity, negative = less viability, most hits filed as cytotoxic | hit rate 1.6% among 360,000;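 also: NT is the 2HG producing partner of a matched IDH1 knockdown line; potency is read from the fitted curve at half-maximal effect; 0% = DMSO-treated cells and -100% = media-only wells without cells; nearly all actives have a fitted effect of over 55% in size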
#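 Toxicity toward the 2HG-producing NT line was scored as %Activity, normalised to DMSO and no-cell wells, from CellTiter-Glo luminescence after 48 hours' treatment.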
# HT1080 IDH1KD tx: qHTS for induction of synthetic lethality in tumor cells producing 2HG: qHTS for the HT-1080-IDH1KD cell line | HT-1080 IDH1 knockdown viability, ATP luminescence, 48 h | Potency, µM (highest dose often 46.1 µM), for inactives: at the highest dose activity, negative = toxicity, hits mostly cytotoxic | hit rate 2% among 360,000 | AID 686971, 2013;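 also: potency is read from the fitted curve at half-maximal effect; 0% = DMSO wells and -100% = cell-free medium wells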
#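 Luminescent ATP read-out (CellTiter-Glo, 10 min at room temperature) after 48 h compound exposure at 37 °C gave viability of IDH1-knockdown HT-1080 cells. Activity was normalised to DMSO and cell-free wells, then fitted as concentration-response curves.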
# IL1B secr inh: qHTS for Inhibitors of Inflammasome Signaling: IL-1-beta AlphaLISA Primary Screen; THP-1 LPS/ATP IL-1B secretion, AlphaLISA, 16 h; active compounds read low; activity change, % at 57.5 µM; hit rate 4.7% among 360,000; in the data active = activity change below about -50%; inconclusive = mostly about -30% to -49%
#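 THP-1 cells pretreated 1 hr with compounds (up to 57.5 uM final), then stimulated with LPS (250 ng/mL final) plus ATP (1.25 mM final); secreted IL-1B measured by AlphaLISA after 16 hr, decreased signal indicating inhibition.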
# TDP1 cell noCPT: qHTS for Inhibitors of human tyrosyl-DNA phosphodiesterase 1 (TDP1): qHTS in cells in absence of CPT; DT40 Tdp1-/- hTDP1 cells, no CPT, ATP luminescence, 48 h; hit rate 15% among 420,000; Potency, µM (highest dose often 46.2 µM), for the others: at the highest dose activity change, negative = growth inhibition, most hits filed as inhibitors; AID 686978, 2013; also: potency is read from the fitted curve at half-maximal effect; nearly all actives have a fitted effect of over 55% in size
#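 Chicken DT40 Tdp1-/- cells complemented with human TDP1, screened without camptothecin (DMSO vehicle only), 400 cells/well. Compounds pin-transferred, cells incubated at 37 °C for at least 48 hr. Growth read as ATP-dependent luminescence (CellTiter-Glo, 30 min at RT).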
# Numbers without * were called inactive; ? = inconclusive; / = no result shown; ! = not confirmed by another sample; [ ] = dose if it differs, or a comment. Unless noted, calls follow the shape of the dose curve; as a rule, active = well fitted curve in the direction sought with a large enough effect; inconclusive = small, poorly fitted or top-dose-only effect, or another doubt; inactive = no such curve, though single readings can be large; an effect the other way counts as inactive or inconclusive. Unless noted, % is scaled to controls: 0 for no effect and ±100 for the full control effect.
SMILES,DT40 TDP1 CPT,HT1080NT lethal,HT1080 IDH1KD tx,IL1B secr inh,TDP1 cell noCPT
COC(=O)C1=C(c2ccc(F)cc2F)C[C@@H]2CC[C@H]1N2C(=O)N1CCC(O)(c2ccc(Cl)cc2)CC1,21µM*,-19%,-1%,-78*,18µM*
Cc1ccc(CN(C)C(=O)c2cccc(S(=O)(=O)N3CCN(c4ccccc4)CC3)c2)cc1,?,-6%,-26%,?,15µM*
COc1ccc(Cn2c(O)c(C=Nc3c(C)n(C)n(-c4ccccc4)c3=O)c(=O)[nH]c2=O)cc1,?,2%,3%,5,-1%
Cc1cccc(C)c1-n1nnnc1C(c1cc2ccccc2o1)N1CCC(n2c(=O)[nH]c3ccccc32)CC1 (centres undefined),1.5µM*,?,?,-23,1.3µM*
O=c1ccc2cc(O[C@@H]3O[C@@H](CO)[C@H](O)[C@@H](O)[C@@H]3O)c(O)cc2o1,1%,8%,0%,47,29%
N#CCCCCC#N,?,0%,6%,-4,8%
COc1ccc(-n2nnnc2C(c2ccccc2)N2CCC(n3c(=O)[nH]c4ccccc43)CC2)cc1 (centres undefined),16µM*,?,?,?,15µM*
O=P(Oc1ccccc1)(Oc1ccccc1)c1ccccc1,?,-2%,7%,-14,16µM*
CCN(CC)C(=O)c1ccc(NC(=O)c2cc(S(=O)(=O)N3CCCCCC3)ccc2OC)cc1,-30%,-12%,-12%,-2,?
COC(=O)C1=C(c2cccc(OC)c2OC)C[C@@H]2CC[C@H]1N2C(=O)N1CCCCC1,?,12%,2%,36,/
Cc1cc(N2CCCCC2)nc2ccc(NC(=O)CCC(=O)N3CCN(c4cccc(Cl)c4)CC3)cc12,6.5µM*,/,/,/,3.7µM*
C[C@]12CC[C@H]3[C@@H](CCC4=CC(=O)CC[C@@]43C)[C@@H]1CC[C@@H]2C(=O)CO,?,?,-23%,-13,10µM*
Cc1ccc(O)c(CN2CCN(c3ccccc3)CC2)c1,-3%,9%,1%,-17,-14%
CC(=O)O[C@@H]1/C=C/[C@](C)(O)C[C@@H](C)C/C=C/[C@H]2[C@@H]3O[C@]3(C)[C@@H](C)[C@H]3[C@H](Cc4ccccc4)NC(=O)[C@@]312,0.52µM*,-21%,?,0,0.46µM*
ClC1=C(Cl)C2(Cl)C(CBr)CC1(Cl)C2(Cl)Cl (centres undefined),6%,/,/,/,-3%
O=C1c2ccccc2C(=O)c2c1ccc1c(=O)n(-c3ccccc3)[nH]c21,?,8%,11%,-12,23µM*
Cc1ccc(NC(=O)CCNC(=O)N2C[C@H]3C[C@@H](C2)c2cccc(=O)n2C3)c(C)c1,-1%,9%,10%,11,0%
C/C(=N\NC(=O)c1ccncc1)c1c(O)[nH]c(=O)[nH]c1=O,-1%,14%,23%,21,3%
CCOC(=O)[C@]12Cc3cc4ccccc4cc3[C@H]1N(Cc1ccccc1)C(=O)c1cc(OC)ccc12,8.2µM*,21µM*,15µM*,-109*,6.5µM*
COc1ccc(-c2[nH]ncc2CNC(C)Cc2cccc(C)n2)cc1F (centres undefined),-29%,1%,5%,-1,-21%
COc1ccc(CC(C)NCCc2ccc(OC)c(OC)c2)cc1 (centres undefined),9%,-17%,-14%,-9,-4%
O=C(CCc1nnc2ccc(NCc3ccc(F)cc3)nn12)N1CCC2(CC1)OCCO2,-8%,2%,8%,-1,24%
CCN(CC)CCCN=Cc1c(O)n(CCc2ccc(F)cc2)c(=O)[nH]c1=O,-4%,4%,5%,-14,-23%
C[C@]12CC[C@H]3C(=CCc4cc(O)ccc43)[C@@H]1CCC2=O,?,?,-21%,0,?
C#CCC(Cc1cnc2nc(N)nc(N)c2n1)c1ccc(C(=O)N[C@@H](CCC(=O)O)C(=O)O)cc1 (some centres undefined),0.034µM*,/,/,/,0.024µM*
SMILES,DT40 TDP1 CPT,HT1080NT lethal,HT1080 IDH1KD tx,IL1B secr inh,TDP1 cell noCPT
CC[C@]1(O)CC(O[C@@H]2CC(N(C)C)C(O)C(C)O2)c2c(cc3c(c2O)C(=O)c2c(O)cccc2C3=O)C1C(=O)OC (some centres undefined),0.82µM*,/,/,/,0.58µM*
COc1ccc(C(O)C(C)NC(C)C(O)c2ccc(OC)cc2)cc1 (centres undefined),?,2%,0%,0,-29%
COC(=O)[C@H](Cc1ccccc1)N(Cc1ccccc1)S(=O)(=O)N(Cc1ccccc1)[C@@H](Cc1ccccc1)C(=O)OC,23µM*,2%,2%,30,12µM*
COc1ccc(CCNC(=O)CCn2c(=O)c3ccccc3n(Cc3ccc(Cl)cc3)c2=O)cc1OC,18µM*,/,/,/,6.5µM*
Cn1sc(Cl)cc1=O,13%,/,/,/,-13%
COc1ccc(-c2cc(C(=O)N3CCN(c4ccccc4OC)CC3)c3cc(C(C)C)ccc3n2)cc1,23µM*,/,/,/,21µM*
CC(=O)O[C@@]12CO[C@@H]1C[C@H](OC1OCC(O)C(O)C1O)[C@@]1(C)C(=O)[C@H](O)C3=C(C)[C@@H](OC(=O)[C@H](O)[C@@H](NC(=O)c4ccccc4)c4ccccc4)C[C@@](O)([C@@H](OC(=O)c4ccccc4)C12)C3(C)C (some centres undefined),1.2µM*,3.3µM*,5.8µM*,11,1µM*
CCCCN(CC)c1c([N+](=O)[O-])cc(C(F)(F)F)cc1[N+](=O)[O-],-5%,/,/,/,18%
CNCCc1ccc(OC)c(OC)c1,-27%,-6%,0%,-19,-18%
COC(=O)C1=C(c2ccc(F)cc2F)C[C@@H]2CC[C@H]1N2C(=O)N1CCOCC1,?,-4%,0%,11,?
N#CC(C#N)=Cc1ccc(O)c(O)c1,21µM*!,-3%,-20%,9,19µM*!
Cc1oc2cc3oc(=O)c(CCC(=O)N4CCCCC4)c(C)c3cc2c1C,12µM*,/,/,/,23µM*
CCOC(=O)Cn1cc(/C=N/NC(=O)CC#N)c2ccccc21,7%,?,1%,-55*,-20%
COc1ccc(CCNCc2sccc2C)cc1,?,0%,2%,?,-5%
CC1CC(C)CC(C)C(O)C(C#N)=CC=CCC(C2CCCC2C(=O)O)OC(=O)CC(O)C(C)C1 (centres undefined),0.0082µM*,0.0092µM*,0.18µM*,-103*,0.1µM*
CCCC1=Nc2cc(C(=O)NCCc3ccc(OC)cc3OC)ccc2Sc2ccccc21,18µM*,/,/,/,?
COC(=O)C1=C(c2ccc(F)cc2F)C[C@@H]2CC[C@H]1N2C(=O)N1CCCCC1,13µM*,22%,6%,17,18µM*
CC(C)(C)c1ccc(C(=O)Nc2ccc3nc(SCC(=O)N4CCCC4)sc3c2)cc1,8.2µM*,/,/,/,4.1µM*
CCN1CCN(c2cc(N3CCCC3)c(F)cc2[N+](=O)[O-])CC1,?,-12%,1%,-7,16µM*
Cc1ccc(NC(=O)c2ncn(CCCNCCN3CCOCC3)n2)cc1C,-13%,-4%,-1%,-2,-12%
COc1ccccc1NC(=O)c1cn(CCC#N)nc1-c1ccc(F)cc1,-19%,5%,7%,17,-18%
CCOc1cccc(=NC2CCCCC2)c2c(C)n(C)c(C)c12,4.1µM*,21µM*,13µM*,-97*,2.6µM*
CC[C@]12CC[C@H](O)CC1=CCC1C2CC[C@]2(C)C(=O)CCC12 (some centres undefined),?,-6%,-9%,20,?
COc1cccc(C2SCC(=O)Nc3c2c(C)nn3-c2ccc(C)c(Cl)c2)c1OC (centres undefined),21µM*,/,/,/,21µM*
COc1ccc(C(c2nnnn2C2CCCCC2)N2CCC3(CC2)C(=O)NCN3c2ccccc2)cc1 (centres undefined),?,?,?,-18,?
